# ± gives the standard deviation of the averaged measurements.
# Key:
# Assay in all cases: cell viability (% of vehicle); higher = less cytotoxic
# [1] = system: HCI01 (cells of a triple-negative basal-like breast cancer xenograft); conditions: 1 µM; 72 h
# [2] = system: UCD52 (cells of a triple-negative basal-like breast cancer xenograft); conditions: 1 µM; 72 h
# [3] = system: WHIM2 (cells of a triple-negative basal-like breast cancer xenograft); conditions: 1 µM; 72 h
# [4] = system: WHIM30 (cells of a triple-negative basal-like breast cancer xenograft); conditions: 1 µM; 72 h
# [5] = system: HCI01; conditions: 10 µM; 72 h
# [6] = system: HCI03 (cells of an ER-positive luminal breast cancer xenograft); conditions: 10 µM; 72 h
# [7] = system: HCI09 (cells of a triple-negative luminal androgen receptor type breast cancer xenograft); conditions: 10 µM; 72 h
# [8] = system: HCI11 (cells of an ER-positive luminal breast cancer xenograft); conditions: 10 µM; 72 h
# [9] = system: HCI13 (cells of an ER-positive luminal breast cancer xenograft); conditions: 10 µM; 72 h
# [10] = system: HCI16 (cells of a triple-negative basal-like breast cancer xenograft); conditions: 10 µM; 72 h
# [11] = system: UCD52; conditions: 10 µM; 72 h
# [12] = system: WHIM2; conditions: 10 µM; 72 h
# [13] = system: WHIM30; conditions: 10 µM; 72 h
compound,measurement,setting,value
CCCCCCCCCCCC1=C(O)C(=O)C=C(O)C1=O [Embelin],cell viability,[1],92.8
same,cell viability,[2],86.8
same,cell viability,[3],93.5
same,cell viability,[4],85.6
same,cell viability,[5],75.6 ± 18
same,cell viability,[6],97.1
same,cell viability,[7],22.8 ± 1.3
same,cell viability,[8],54.1
same,cell viability,[9],86.3 ± 2.1
same,cell viability,[10],92.7
same,cell viability,[11],72.3 ± 5.4
same,cell viability,[12],77.1 ± 2.9
same,cell viability,[13],70.1 ± 13
CN(C)CC=CC(=O)Nc1cc2c(Nc3ccc(F)c(Cl)c3)ncnc2cc1OC1CCOC1.O=C(O)C=CC(=O)O.O=C(O)C=CC(=O)O (stereo unspecified) [Afatinib dimaleate],cell viability,[1],85.2
same,cell viability,[2],32.7
same,cell viability,[3],57.8
same,cell viability,[4],56
same,cell viability,[5],35.3 ± 3
same,cell viability,[6],53.8
same,cell viability,[7],35.2 ± 4.2
same,cell viability,[8],32.5
same,cell viability,[9],32.4 ± 2.1
same,cell viability,[10],30.7
same,cell viability,[11],40.1 ± 7.4
same,cell viability,[12],41.1 ± 4.1
same,cell viability,[13],54.6 ± 7
CC(C)(C)c1ccc(C(O)CCCN2CCC(C(O)(c3ccccc3)c3ccccc3)CC2)cc1 (stereo unspecified) [Terfenadine],cell viability,[1],89
same,cell viability,[2],79.9
same,cell viability,[3],81.1
same,cell viability,[4],73.1
same,cell viability,[5],34.4 ± 5.2
same,cell viability,[6],38.1
same,cell viability,[7],30.4 ± 2.9
same,cell viability,[8],55.3
same,cell viability,[9],48.3 ± 4.8
same,cell viability,[10],45.8
same,cell viability,[11],35.1 ± 4
same,cell viability,[12],42 ± 2.8
same,cell viability,[13],29.6 ± 3.5
CCCCCCCCCCCCCCCCOP(=O)([O-])OCC[N+](C)(C)C [Miltefosine],cell viability,[1],89.6
same,cell viability,[2],101
same,cell viability,[3],85.8
same,cell viability,[4],92.6
same,cell viability,[5],98.9 ± 9.1
same,cell viability,[6],108
same,cell viability,[7],87.7 ± 30
same,cell viability,[8],107
same,cell viability,[9],33.2 ± 0.37
same,cell viability,[10],82.1
same,cell viability,[11],77.6 ± 9.7
same,cell viability,[12],38.2 ± 14
same,cell viability,[13],58.56 ± 0.43
CNC1CCC(c2ccc(Cl)c(Cl)c2)c2ccccc21.Cl (stereo unspecified) [Sertraline HCl],cell viability,[1],92.9
same,cell viability,[2],78.6
same,cell viability,[3],101
same,cell viability,[4],85.2
same,cell viability,[5],27.7 ± 2.6
same,cell viability,[6],74.8
same,cell viability,[7],32.2 ± 4.6
same,cell viability,[8],79.2
same,cell viability,[9],118 ± 3.2
same,cell viability,[10],60.4
same,cell viability,[11],29.3 ± 0.42
same,cell viability,[12],42.8 ± 3.1
same,cell viability,[13],58.9 ± 1.9
CC(NCCCc1cccc(C(F)(F)F)c1)c1cccc2ccccc12 (stereo unspecified) [Cinacalcet],cell viability,[1],102
same,cell viability,[2],78.1
same,cell viability,[3],91.9
same,cell viability,[4],83.9
same,cell viability,[5],33.2 ± 2.7
same,cell viability,[6],34.2
same,cell viability,[7],17.1 ± 4.2
same,cell viability,[8],122
same,cell viability,[9],43.4 ± 3
same,cell viability,[10],33.5
same,cell viability,[11],17.3 ± 0.67
same,cell viability,[12],34.7 ± 8.7
same,cell viability,[13],35.8 ± 1.6
CNC(=O)c1cc(Oc2ccc(NC(=O)Nc3ccc(Cl)c(C(F)(F)F)c3)c(F)c2)ccn1.Cl [Regorafenib hydrochloride],cell viability,[1],104
same,cell viability,[2],71.5
same,cell viability,[3],104
same,cell viability,[4],98.7
same,cell viability,[5],56.2 ± 0.73
same,cell viability,[6],114
same,cell viability,[7],82.2 ± 10
same,cell viability,[8],65.5
same,cell viability,[9],36.7 ± 1.2
same,cell viability,[10],62.7
same,cell viability,[11],93.8 ± 11
same,cell viability,[12],97.7 ± 4.6
same,cell viability,[13],60.6 ± 32
CC1(C)CCC(c2ccc(Cl)cc2)=C(CN2CCN(c3ccc(C(=O)NS(=O)(=O)c4ccc(NC(CCN5CCOCC5)CSc5ccccc5)c(S(=O)(=O)C(F)(F)F)c4)cc3)CC2)C1 (stereo unspecified) [ABT-263 (Navitoclax)],cell viability,[1],76.2
same,cell viability,[2],54.1
same,cell viability,[3],66.8
same,cell viability,[4],62.2
same,cell viability,[5],28 ± 2
same,cell viability,[6],44.2
same,cell viability,[7],21.8 ± 3.1
same,cell viability,[8],47.1
same,cell viability,[9],33.8 ± 0.76
same,cell viability,[10],29.6
same,cell viability,[11],36.5 ± 2.4
same,cell viability,[12],32.1 ± 4.1
same,cell viability,[13],35.2 ± 7.7
CO[C@H]1C[C@@H]2CC[C@@H](C)[C@@](O)(O2)C(=O)C(=O)N2CCCC[C@H]2C(=O)O[C@H]([C@H](C)C[C@@H]2CC[C@@H](O)[C@H](OC)C2)CC(=O)[C@H](C)/C=C(\C)[C@@H](O)[C@@H](OC)C(=O)[C@H](C)C[C@H](C)/C=C/C=C/C=C/1C [Rapamycin (Sirolimus)],cell viability,[1],78.1
same,cell viability,[2],52.6
same,cell viability,[3],68.3
same,cell viability,[4],75.4
same,cell viability,[5],40.4 ± 7.5
same,cell viability,[6],69.6
same,cell viability,[7],30.6 ± 8.6
same,cell viability,[8],51.6
same,cell viability,[9],39.5 ± 5.2
same,cell viability,[10],57.1
same,cell viability,[11],25.5 ± 2.9
same,cell viability,[12],42 ± 2.1
same,cell viability,[13],68.9 ± 29
CC(CCC(=O)O)C1CCC2C3CCC4CC(O)CCC4(C)C3CCC12C (stereo unspecified) [Lithocholic Acid],cell viability,[1],89.2
same,cell viability,[2],96.6
same,cell viability,[3],92.9
same,cell viability,[4],91.5
same,cell viability,[5],65.5 ± 50
same,cell viability,[6],132
same,cell viability,[7],95.1 ± 24
same,cell viability,[8],103
same,cell viability,[9],84.8 ± 7
same,cell viability,[10],91.3
same,cell viability,[11],86.8 ± 6.5
same,cell viability,[12],37.8 ± 10
same,cell viability,[13],90.1 ± 6.3
O=C(NC1CCN(CCCCC2(C(=O)NCC(F)(F)F)c3ccccc3-c3ccccc32)CC1)c1ccccc1-c1ccc(C(F)(F)F)cc1 [Lomitapide],cell viability,[1],92.2
same,cell viability,[2],56.3
same,cell viability,[3],62.7
same,cell viability,[4],63.8
same,cell viability,[5],34.8 ± 7.4
same,cell viability,[6],49.3
same,cell viability,[7],26.5 ± 2.4
same,cell viability,[8],43.7
same,cell viability,[9],33.8 ± 3.2
same,cell viability,[10],47.3
same,cell viability,[11],33 ± 3
same,cell viability,[12],41 ± 4.1
same,cell viability,[13],109 ± 5.5
C=C1C(=CC=C2CCCC3(C)C2CCC3C(C)CCCC(C)C)CC(O)CC1O (stereo unspecified) [Alfacalcidol],cell viability,[1],72.3
same,cell viability,[2],59
same,cell viability,[3],51.8
same,cell viability,[4],91.3
same,cell viability,[5],31.7 ± 13
same,cell viability,[6],124
same,cell viability,[7],29.8 ± 8.2
same,cell viability,[8],70.1
same,cell viability,[9],52.6 ± 8.1
same,cell viability,[10],106
same,cell viability,[11],68.1 ± 0.89
same,cell viability,[12],49.9 ± 8.4
same,cell viability,[13],97.46 ± 0.87
CNCCCC12CCC(c3ccccc31)c1ccccc12.Cl [Maprotiline HCl],cell viability,[1],90.9
same,cell viability,[2],81.1
same,cell viability,[3],93.2
same,cell viability,[4],83.3
same,cell viability,[5],89.8 ± 4.9
same,cell viability,[6],75.5
same,cell viability,[7],56.8 ± 21
same,cell viability,[8],78.4
same,cell viability,[9],107.1 ± 0.46
same,cell viability,[10],80.2
same,cell viability,[11],35.4 ± 2.8
same,cell viability,[12],66.6 ± 10
same,cell viability,[13],44.8 ± 30
CO[C@H]1/C=C/O[C@@]2(C)Oc3c(C)c(O)c4c(O)c(c(/C=N/N5CCN(C6CCCC6)CC5)c(O)c4c3C2=O)NC(=O)/C(C)=C\C=C\[C@H](C)[C@H](O)[C@@H](C)[C@@H](O)[C@@H](C)[C@H](OC(C)=O)[C@@H]1C [Rifapentine],cell viability,[1],93.7
same,cell viability,[2],88.8
same,cell viability,[3],104
same,cell viability,[4],95.8
same,cell viability,[5],47.7 ± 28
same,cell viability,[6],120
same,cell viability,[7],26.9 ± 5.9
same,cell viability,[8],104
same,cell viability,[9],133 ± 18
same,cell viability,[10],122
same,cell viability,[11],77.4 ± 4.6
same,cell viability,[12],53.9 ± 24
same,cell viability,[13],117.8 ± 0.39
CC(C)C(=O)OCC(=O)[C@@]12O[C@H](C3CCCCC3)O[C@@H]1C[C@H]1[C@@H]3CCC4=CC(=O)C=C[C@]4(C)[C@H]3[C@@H](O)C[C@@]12C [Ciclesonide],cell viability,[1],115
same,cell viability,[2],127
same,cell viability,[3],81.6
same,cell viability,[4],145
same,cell viability,[5],67.6 ± 23
same,cell viability,[6],76.3
same,cell viability,[7],50.6 ± 24
same,cell viability,[8],90.1
same,cell viability,[9],48.9 ± 2.2
same,cell viability,[10],122
same,cell viability,[11],46.7 ± 24
same,cell viability,[12],36 ± 1.9
same,cell viability,[13],100 ± 16
CNC(=O)c1cc(Oc2ccc(NC(=O)Nc3ccc(Cl)c(C(F)(F)F)c3)cc2)ccn1 [Sorafenib],cell viability,[1],107
same,cell viability,[2],67.7
same,cell viability,[3],92.6
same,cell viability,[4],78
same,cell viability,[5],43.2 ± 12
same,cell viability,[6],89.2
same,cell viability,[7],25.2 ± 2.9
same,cell viability,[8],52.4
same,cell viability,[9],33.2 ± 5.5
same,cell viability,[10],41.1
same,cell viability,[11],46 ± 1.8
same,cell viability,[12],42.7 ± 5.5
same,cell viability,[13],37 ± 2.4
CO[C@@]12[C@H](COC(N)=O)C3=C(C(=O)C(C)=C(N)C3=O)N1C[C@@H]1N[C@@H]12 [Mitomycin C],cell viability,[1],59.3
same,cell viability,[2],88.3
same,cell viability,[3],75.4
same,cell viability,[4],66.9
same,cell viability,[5],46.7 ± 2.1
same,cell viability,[6],56.9
same,cell viability,[7],35.4 ± 3.3
same,cell viability,[8],64.6
same,cell viability,[9],45 ± 3.3
same,cell viability,[10],61.4
same,cell viability,[11],32.3 ± 0.47
same,cell viability,[12],47.3 ± 5.7
same,cell viability,[13],57.77 ± 0.16

# From the supplement of paper PMC6992640
